These results are taken from PubChem BioAssay.

Several values for one entry are separate records, joined by “and”; a condition that tells them apart may be missing. Equal values may be shown once. Activity calls are given as the source filed them. Unless noted, the rule behind the calls is not given here.

Tested on in one experiment: not listed separately
The experiment in a line: hESC survival regulators, cell-based (AID 493140).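 Note: cells exposed to compounds for four days before counting.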 The following applies: human embryonic stem cell survival screen; stronger effect = higher value.
For `N=c1nc(N2CCCCC2)cc(N)n1O`, the survival is 23.2 (inactive).
Take `CC(C)NCC(O)COc1cccc2[nH]ccc12` (stereo not given): the survival is 5.75 (inactive).
Same read-out and setting: next, `CCn1cc(C(=O)O)c(=O)c2ccc(C)nc21`: 18 (inactive).
On the same count and under the same terms, for `CN(C)C(=O)C(CCN1CCC(O)(c2ccc(Cl)cc2)CC1)(c1ccccc1)c1ccccc1` the value was 9 (inactive); for `Cc1cc(NS(=O)(=O)c2ccc(N)cc2)no1`, 30.6 (inactive).
For `O=C1CN(/N=C/c2ccc([N+](=O)[O-])o2)C(=O)N1`, the survival was 10.8 (inactive).
For the compound `COc1cc(Cc2cnc(N)nc2N)cc(OC)c1OC`, the survival is 17.1 (inactive).
For the compound `COC(=O)C1=C(C)NC(C)=C(C(=O)OCCN(C)Cc2ccccc2)C1c1cccc([N+](=O)[O-])c1` (stereo not given), the survival was 2.33 (inactive).
For the compound `O=C(CCCN1CCC(O)(c2ccc(Cl)cc2)CC1)c1ccc(F)cc1`, the survival is 6.08 (inactive).
Turning to `COc1ccc2c(c1)C(=O)N(CCc1ccc(S(=O)(=O)NC(=O)NC3CCCCC3)cc1)C(=O)C2(C)C`, the survival was 22.9 (inactive).
Still for that read-out and setting: for `CC(C)(C)NCC(O)c1ccc(O)c(CO)c1` (stereo not given) the value was 26.5 (inactive).
Regarding `COc1ccc2cc([C@H](C)C(=O)O)ccc2c1`, the survival was 2.08 (inactive).
The same measure, in the same setting: next, `COc1c2occc2cc2ccc(=O)oc12`: 5.42 (inactive); `CN/C(=C\[N+](=O)[O-])NCCSCc1ccc(CN(C)C)o1`: 19.6 (inactive); `CNCCCN1c2ccccc2CCc2ccccc21`: 2.75 (inactive).
The same measure, in the same setting: for `CN1C(=O)CC[C@H]1c1cccnc1` the value was 19.8 (inactive).
Same read-out and setting: for `CCCC(=O)Nc1ccc(OCC(O)CNC(C)C)c(C(C)=O)c1` (stereo not given) the value was 12.1 (inactive); for `O=C(O)CCc1nc(-c2ccccc2)c(-c2ccccc2)o1`, 5.67 (inactive); for `CC(C)OC(=O)C(C)(C)Oc1ccc(C(=O)c2ccc(Cl)cc2)cc1`, 16.9 (inactive).
As for `CC(C(=O)O)c1cccc(C(=O)c2ccccc2)c1` (stereo not given), the survival is 15.6 (inactive).
As to `CN1CCN(C2=Nc3cc(Cl)ccc3Nc3ccccc32)CC1`, the survival was 15.2 (inactive).
Still for that read-out and setting: next, `COC(=O)C1=C(C)NC(C)=C(C(=O)OC)C1c1ccccc1[N+](=O)[O-]`: 26.5 (inactive).

Tested on in the next experiment: not listed separately
The experiment in a line: liver-stage malaria parasite growth inhibition, primary screen, cell-based, HepG2, luciferase luminescence, HepG2 viability (AID 624349; in the data active = parasite load remaining mostly below about 12%, no sharp cut-off; inactive = mostly above about 10%;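 note: 100% = mean of DMSO negative control wells on the same plate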). The following applies: P. berghei liver stage in HepG2, luciferase luminescence, concentration not given here; parasite load remaining: stronger effect = lower value; viability: measured here: HepG2 viability without parasites.
In general, viability refers to a read-out of living cells in per cent, often relative to untreated cells. Take `COCCCOc1ccnc(CS(=O)c2nc3ccccc3[nH]2)c1C` (stereo not given): the viability is 108% and 71%; the parasite load remaining is 32% (inactive) and 56.4% (inactive).
For the compound `COc1ccc2c(c1)C(=O)N(CCc1ccc(S(=O)(=O)NC(=O)NC3CCCCC3)cc1)C(=O)C2(C)C`, the viability was found to be 79.4% and the parasite load remaining was 128% (inactive).
In the case of `NC(=O)c1cccnc1`, the viability is 200% and 89.4% and 114%; the parasite load remaining is 64% (inactive) and 68.4% (inactive) and 18% (inactive).
Consider `Oc1ccc(O)cc1`, for which the viability is 92.7% and 79.1%; the parasite load remaining is 24.8% (inactive) and -0.995% (inactive).

The test system of a further experiment is Hepatitis C virus NS3 helicase. The experiment in a line: HCV NS3 helicase inhibitors, primary screen, biochemical, fluorescence polarization, LOPAC1280 library (AID 687035; in the data active = inhibition above about 37%). The following applies: Purified HCV NS3 helicase, Cy5-dT15 ssDNA binding fluorescence polarization; stronger effect = higher value; concentration not given here. In general terms: Fluorescence polarisation rises when a labelled molecule tumbles more slowly, as on binding a larger partner.
As usually defined, the inhibition is the relative decrease from the control value, in per cent. In the case of `N=c1nc(N2CCCCC2)cc(N)n1O`, the inhibition is -4% (inactive).
The same measure, in the same setting: for `CC(C)NCC(O)COc1cccc2[nH]ccc12` (stereo not given) the value was -5% (inactive); for `CN(C)C(=O)C(CCN1CCC(O)(c2ccc(Cl)cc2)CC1)(c1ccccc1)c1ccccc1`, -4% (inactive); for `CCCC(CCC)C(=O)O`, 0% (inactive).
Still for that read-out and setting: for `COc1cc(Cc2cnc(N)nc2N)cc(OC)c1OC` the value was 1% (inactive); for `COC(=O)C1=C(C)NC(C)=C(C(=O)OCCN(C)Cc2ccccc2)C1c1cccc([N+](=O)[O-])c1` (stereo not given), 3% (inactive).
For `O=C(CCCN1CCC(O)(c2ccc(Cl)cc2)CC1)c1ccc(F)cc1`, the inhibition was -3% (inactive).
The same measure, in the same setting: for `CC(C)(C)NCC(O)c1ccc(O)c(CO)c1` (stereo not given) the value was 0% (inactive).
In the case of `COc1ccc2cc([C@H](C)C(=O)O)ccc2c1`, the inhibition was -6% (inactive).
Take `CN/C(=C\[N+](=O)[O-])NCCSCc1ccc(CN(C)C)o1`: the inhibition was -3% (inactive).
`CNCCCN1c2ccccc2CCc2ccccc21`: the inhibition was -1% (inactive).
Same read-out and setting: for `CN1C(=O)CC[C@H]1c1cccnc1` the value was -2% (inactive).
On the same count and under the same terms, for `O=C(O)CCc1nc(-c2ccccc2)c(-c2ccccc2)o1` the value was -4% (inactive); for `CC(C(=O)O)c1cccc(C(=O)c2ccccc2)c1` (stereo not given), -5% (inactive).
On to `CN1CCN(C2=Nc3cc(Cl)ccc3Nc3ccccc32)CC1`, for which the inhibition was -3% (inactive).
The same measure, in the same setting: for `Oc1ccc(O)cc1` the value was 0% (inactive); for `COC(=O)C1=C(C)NC(C)=C(C(=O)OC)C1c1ccccc1[N+](=O)[O-]`, -1% (inactive).

Tested on in the next experiment: not listed separately
The experiment in a line: Cy5 fluorescence quenching or enhancement artefacts, artefact control for HCV NS3 helicase inhibitor project, biochemical, LOPAC1280 (AID 687037). The following applies: Cy5-DNA-NS3h complex fluorescence interference counterscreen.
As for `N=c1nc(N2CCCCC2)cc(N)n1O`, the fluorescence ratio (interference) is 1 (inactive).
For the compound `CC(C)NCC(O)COc1cccc2[nH]ccc12` (stereo not given), the fluorescence ratio (interference) is 1 (inactive).
Regarding `CN(C)C(=O)C(CCN1CCC(O)(c2ccc(Cl)cc2)CC1)(c1ccccc1)c1ccccc1`, the fluorescence ratio (interference) is 1 (inactive).
As to `CCCC(CCC)C(=O)O`, the fluorescence ratio (interference) was 1 (inactive).
The same measure, in the same setting: for `COc1cc(Cc2cnc(N)nc2N)cc(OC)c1OC` the value was 1 (inactive); for `COC(=O)C1=C(C)NC(C)=C(C(=O)OCCN(C)Cc2ccccc2)C1c1cccc([N+](=O)[O-])c1` (stereo not given), 1 (inactive).
With `O=C(CCCN1CCC(O)(c2ccc(Cl)cc2)CC1)c1ccc(F)cc1`, the fluorescence ratio (interference) is 1 (inactive).
On the same count and under the same terms, next, `CC(C)(C)NCC(O)c1ccc(O)c(CO)c1` (stereo not given): 1 (inactive).
The same measure, in the same setting: for `COc1ccc2cc([C@H](C)C(=O)O)ccc2c1` the value was 1 (inactive).
Take `CN/C(=C\[N+](=O)[O-])NCCSCc1ccc(CN(C)C)o1`: the fluorescence ratio (interference) was 0.9 (inactive).
Still for that read-out and setting: next, `CNCCCN1c2ccccc2CCc2ccccc21`: 1 (inactive); `CN1C(=O)CC[C@H]1c1cccnc1`: 1 (inactive); `O=C(O)CCc1nc(-c2ccccc2)c(-c2ccccc2)o1`: 1 (inactive).
On the same count and under the same terms, for `CC(C)OC(=O)C(C)(C)Oc1ccc(C(=O)c2ccc(Cl)cc2)cc1` the value was 1.1 (inactive).
Still for that read-out and setting: for `CC(C(=O)O)c1cccc(C(=O)c2ccccc2)c1` (stereo not given) the value was 1 (inactive).
In the case of `CN1CCN(C2=Nc3cc(Cl)ccc3Nc3ccccc32)CC1`, the fluorescence ratio (interference) was 1 (inactive).
On the same count and under the same terms, next, `Oc1ccc(O)cc1`: 1.1 (inactive).
Still for that read-out and setting: next, `COC(=O)C1=C(C)NC(C)=C(C(=O)OC)C1c1ccccc1[N+](=O)[O-]`: 1 (inactive).
